The results in this text go back to PubChem BioAssay (Tox21).

Results filed as inconclusive are left out. Where a call stands in place of a potency, no number is given. The source made the active and inactive calls. Unless noted, calls come from the whole dose curve.

Chain of Progesterone receptor (Homo sapiens) (P06401 whole entry, looked up): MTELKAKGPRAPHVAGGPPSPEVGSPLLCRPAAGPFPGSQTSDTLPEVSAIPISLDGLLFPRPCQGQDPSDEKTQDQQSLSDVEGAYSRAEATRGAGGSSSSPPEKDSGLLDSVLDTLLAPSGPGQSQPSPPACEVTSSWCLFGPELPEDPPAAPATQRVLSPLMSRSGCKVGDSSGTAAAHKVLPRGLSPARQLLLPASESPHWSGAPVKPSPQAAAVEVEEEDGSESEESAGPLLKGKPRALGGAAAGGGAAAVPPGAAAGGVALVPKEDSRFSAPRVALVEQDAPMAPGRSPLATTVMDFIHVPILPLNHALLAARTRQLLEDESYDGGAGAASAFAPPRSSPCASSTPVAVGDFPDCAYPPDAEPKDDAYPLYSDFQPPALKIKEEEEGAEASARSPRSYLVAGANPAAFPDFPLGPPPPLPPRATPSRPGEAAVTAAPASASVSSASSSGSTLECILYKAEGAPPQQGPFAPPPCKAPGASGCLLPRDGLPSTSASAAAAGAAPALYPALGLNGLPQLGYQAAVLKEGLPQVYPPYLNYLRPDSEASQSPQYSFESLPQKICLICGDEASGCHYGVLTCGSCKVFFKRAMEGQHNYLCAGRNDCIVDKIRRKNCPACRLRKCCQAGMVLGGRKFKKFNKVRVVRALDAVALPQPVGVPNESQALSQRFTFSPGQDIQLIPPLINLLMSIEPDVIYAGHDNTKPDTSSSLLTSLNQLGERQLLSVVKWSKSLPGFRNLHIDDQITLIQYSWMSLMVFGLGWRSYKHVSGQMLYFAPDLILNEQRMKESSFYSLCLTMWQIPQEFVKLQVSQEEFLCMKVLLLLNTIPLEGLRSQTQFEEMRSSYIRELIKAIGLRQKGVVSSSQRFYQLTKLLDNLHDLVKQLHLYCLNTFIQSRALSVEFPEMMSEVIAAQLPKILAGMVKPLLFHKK
Chain of Thyrotropin receptor (Homo sapiens) (P16473 whole entry, looked up): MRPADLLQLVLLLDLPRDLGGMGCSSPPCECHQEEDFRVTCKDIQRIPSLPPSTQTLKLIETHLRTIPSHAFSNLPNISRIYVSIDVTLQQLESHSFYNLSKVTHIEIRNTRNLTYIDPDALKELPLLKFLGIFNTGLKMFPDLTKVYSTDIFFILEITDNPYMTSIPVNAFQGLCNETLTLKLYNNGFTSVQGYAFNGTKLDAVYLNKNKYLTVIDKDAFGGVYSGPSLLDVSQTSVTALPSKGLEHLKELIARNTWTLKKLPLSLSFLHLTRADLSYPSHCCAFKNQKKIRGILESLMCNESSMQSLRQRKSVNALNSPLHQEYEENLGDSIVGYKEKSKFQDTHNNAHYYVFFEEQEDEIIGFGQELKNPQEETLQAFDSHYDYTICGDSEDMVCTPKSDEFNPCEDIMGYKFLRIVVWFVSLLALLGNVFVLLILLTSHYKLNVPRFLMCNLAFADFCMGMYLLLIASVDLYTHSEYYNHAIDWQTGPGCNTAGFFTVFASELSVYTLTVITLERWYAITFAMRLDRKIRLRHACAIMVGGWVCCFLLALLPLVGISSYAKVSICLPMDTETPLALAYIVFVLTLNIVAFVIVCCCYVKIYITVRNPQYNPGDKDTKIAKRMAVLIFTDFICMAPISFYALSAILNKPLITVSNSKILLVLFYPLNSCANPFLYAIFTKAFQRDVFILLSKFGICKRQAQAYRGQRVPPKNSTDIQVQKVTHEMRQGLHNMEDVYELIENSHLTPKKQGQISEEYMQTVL

One assay deals with Thyrotropin receptor (Homo sapiens) (UniProt P16473). The assay is described as follows: qHTS assay to identify small molecule antagonists of the thyroid stimulating hormone receptor (TSHR) signaling pathway (AID 1259385). Note: nearly all actives have a fitted effect of over 20% in size. To be noted: TSHR-HEK293 cAMP HTRF, TSH-stimulated antagonist mode; series mostly up to 92.4 µM. A digest of the protocol:
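Antagonist mode: compound-treated TSHR-expressing HEK293 cells were stimulated with 1.5 ng/mL TSH (final) in presence of Ro20-1724 for 30 min at RT. HTRF cAMP detection after 1 h; each compound tested at 15 concentrations, triplicate.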
Regarding `CCC1(c2ccccc2)C(=O)N(COC)C(=O)N(COC)C1=O`, the result was inactive.

On to `CC[C@@H](CO)NC(=O)[C@@H]1C=C2c3cccc4[nH]cc(c34)C[C@H]2N(C)C1`, for which the compound was classed as inactive.

For `Cc1ccc(S(=O)(=O)N[C@@H](CCCCN)C(=O)CCl)cc1`, the compound was called inactive.

Take `COC(=O)[C@@H](N)CCCN/C(N)=N/[N+](=O)[O-]`: the call was inactive.

With `C=CC=O`, the result was inactive.

With `CC(C)(C)NC[C@H](O)c1ccc(O)cc1Cl`, the call was inactive.

With `O=P(O)(O)c1ccccc1`, the compound was called inactive.

On to `COc1cccc(C=O)c1`, for which the outcome was inactive.

Turning to `COc1ccccc1OC`, the outcome was inactive.

Regarding `N[C@@H]1C[C@H]1c1ccccc1`, the compound was called inactive.

Consider `CN(C)C(=O)Oc1cc(OC(=O)N(C)C)cc(C(O)CNC(C)(C)C)c1` (stereo not given), for which the outcome was inactive.

In the case of `ClCCCCCCCl`, the compound was classed as inactive.

For `CCN(CCO)CCO`, the outcome was inactive.

With `Nc1c(Cl)c(F)nc(OCC(=O)O)c1Cl`, the call was inactive.

In the case of `CCCCCCCC(=O)Cl`, the result was inactive.

On to `ClC1=C(Cl)C2(Cl)C(CBr)CC1(Cl)C2(Cl)Cl` (stereo not given), for which the result was inactive.

`CCCCCCC1CCOC1=O` (stereo not given): the compound was classed as inactive.

Regarding `CCCCS(=O)(=O)Cl`, the compound was classed as inactive.

For the compound `CC(=O)CN(CC(C)=O)N=O`, the compound was called inactive.

For the compound `CCOP(=O)(CN(CCO)CCO)OCC`, the compound was classed as inactive.

As for `O=C(Cl)OCc1ccccc1`, the compound was called inactive.

Take `CNC(=O)NC(O)C(Cl)(Cl)Cl` (stereo not given): the compound was called inactive.

With `CCC1(c2ccccc2)CCC(=O)NC1=O` (stereo not given), the call was inactive.

For the compound `CCC(C)C(C)(COC(N)=O)COC(N)=O` (stereo not given), the call was inactive.

In the case of `ClCCN1CCCC1`, the compound was classed as inactive.

As for `CC(Cl)(Cl)Cl`, the compound was called inactive.

Consider `CC(C)N(Cc1ccccc1)C(=O)C(C)(C)C`, for which the call was inactive.

`CC#Cc1cc(C)nc(Nc2ccccc2)n1`: the compound was called inactive.

For the compound `CCc1ccc(C2CCNCC2)cc1`, the compound was called inactive.

Turning to `CS(=O)(=O)c1ccc(C(=O)C2C(=O)CCCC2=O)c(Cl)c1COCC(F)(F)F`, the outcome was inactive.

Regarding `C(COCC1CO1)OCC1CO1` (stereo not given), the compound was classed as inactive.

As to `NCC1(CC(=O)O)CCCCC1`, the compound was classed as inactive.

As for `CC(O)CCl` (stereo not given), the outcome was inactive.

With `CCOP(=S)(OCC)SCCl`, the call was inactive.

Regarding `CC(Cc1ccccc1)NCCCCl` (stereo not given), the compound was called inactive.

Tested on in the next assay: not listed separately
Briefly: qHTS assay to identify small molecule agonists of the estrogen receptor alpha (ER-alpha) signaling pathway in the presence of an antagonist - cell viability counter screen (AID 1259386; active = well fitted cell-killing curve with a large enough effect in the repeat runs;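 note: cells exposed to compounds for 22 h at 37 °C before the viability read; nearly all actives have a fitted effect of over 30% in size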). To be noted: VM7Luc4E2 viability, CellTiter-Fluor fluorescence, 22 h; series mostly up to 92.4 µM. A digest of the protocol: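 Using estrogen-depleted VM7Luc4E2 cells, the 15-concentration compound series was applied together with 10.0nM ICI-182,780 and incubated 22hr at 37C/5% CO2. Cell viability was then scored by CellTiter-Fluor.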
Take `CCC1(c2ccccc2)C(=O)N(COC)C(=O)N(COC)C1=O`: the Potency result is “inactive”.

Turning to `CC[C@@H](CO)NC(=O)[C@@H]1C=C2c3cccc4[nH]cc(c34)C[C@H]2N(C)C1`, the Potency result is “inactive”.

As for `Cc1ccc(S(=O)(=O)N[C@@H](CCCCN)C(=O)CCl)cc1`, the Potency entry is “inactive”.

On to `COC(=O)[C@@H](N)CCCN/C(N)=N/[N+](=O)[O-]`, for which the Potency entry is “inactive”.

Regarding `C=CC=O`, the Potency entry was “inactive”.

Consider `CC(C)(C)NC[C@H](O)c1ccc(O)cc1Cl`, for which the Potency entry is “inactive”.

On to `O=P(O)(O)c1ccccc1`, for which the Potency entry is “inactive”.

As for `COc1cccc(C=O)c1`, the Potency entry is “inactive”.

With `COc1ccccc1OC`, the Potency result was “inactive”.

Turning to `N[C@@H]1C[C@H]1c1ccccc1`, the Potency entry was “inactive”.

`CN(C)C(=O)Oc1cc(OC(=O)N(C)C)cc(C(O)CNC(C)(C)C)c1` (stereo not given): the Potency result is “inactive”.

Turning to `ClCCCCCCCl`, the Potency result was “inactive”.

Regarding `CCN(CCO)CCO`, the Potency result is “inactive”.

`Nc1c(Cl)c(F)nc(OCC(=O)O)c1Cl`: the Potency entry was “inactive”.

Consider `CCCCCCCC(=O)Cl`, for which the Potency result is “inactive”.

Turning to `ClC1=C(Cl)C2(Cl)C(CBr)CC1(Cl)C2(Cl)Cl` (stereo not given), the Potency result is “inactive”.

In the case of `CCCCCCC1CCOC1=O` (stereo not given), the Potency entry is “inactive”.

`CCCCS(=O)(=O)Cl`: the Potency result was “inactive”.

For `CC(=O)CN(CC(C)=O)N=O`, the Potency entry is “inactive”.

As to `CCOP(=O)(CN(CCO)CCO)OCC`, the Potency entry was “inactive”.

`O=C(Cl)OCc1ccccc1`: the Potency entry is “inactive”.

As for `CNC(=O)NC(O)C(Cl)(Cl)Cl` (stereo not given), the Potency result is “inactive”.

`CCC1(c2ccccc2)CCC(=O)NC1=O` (stereo not given): the Potency result is “inactive”.

`CCC(C)C(C)(COC(N)=O)COC(N)=O` (stereo not given): the Potency entry is “inactive”.

`ClCCN1CCCC1`: the Potency entry is “inactive”.

With `CC(Cl)(Cl)Cl`, the Potency entry was “inactive”.

As for `CC(C)N(Cc1ccccc1)C(=O)C(C)(C)C`, the Potency result is “inactive”.

Consider `CC#Cc1cc(C)nc(Nc2ccccc2)n1`, for which the Potency entry was “inactive”.

In the case of `CCc1ccc(C2CCNCC2)cc1`, the Potency entry was “inactive”.

For the compound `CS(=O)(=O)c1ccc(C(=O)C2C(=O)CCCC2=O)c(Cl)c1COCC(F)(F)F`, the Potency entry is “inactive”.

`C(COCC1CO1)OCC1CO1` (stereo not given): the Potency result was “inactive”.

With `NCC1(CC(=O)O)CCCCC1`, the Potency entry is “inactive”.

For `CC(O)CCl` (stereo not given), the Potency result is “inactive”.

Regarding `CCOP(=S)(OCC)SCCl`, the Potency result is “inactive”.

Consider `CC(Cc1ccccc1)NCCCCl` (stereo not given), for which the Potency entry is “inactive”.

A further assay has as its target Progesterone receptor (Homo sapiens) (UniProt P06401). The assay is described as follows: qHTS assay to identify small molecule agonists of the progesterone receptor (PR) signaling pathway (AID 1346784). Note: nearly all actives have a fitted effect of over 30% in size. To be noted: PR-UAS-bla HEK293T, beta-lactamase FRET ratio, 16 h; series mostly up to 92.4 µM. A digest of the protocol: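 Using charcoal-stripped serum (2%) to limit endogenous steroids, PR-UAS-bla HEK 293T cells received compounds for 16 hr at 37C after 6 hr plating; beta-lactamase FRET fluorescence was recorded following 2 hr substrate loading at room temperature.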
Take `CCC1(c2ccccc2)C(=O)N(COC)C(=O)N(COC)C1=O`: the Potency result was “inactive”.

Turning to `CC[C@@H](CO)NC(=O)[C@@H]1C=C2c3cccc4[nH]cc(c34)C[C@H]2N(C)C1`, the Potency entry was “inactive”.

Take `Cc1ccc(S(=O)(=O)N[C@@H](CCCCN)C(=O)CCl)cc1`: the Potency result is “inactive”.

Regarding `COC(=O)[C@@H](N)CCCN/C(N)=N/[N+](=O)[O-]`, the Potency result is “inactive”.

Take `C=CC=O`: the Potency result was “inactive”.

On to `CC(C)(C)NC[C@H](O)c1ccc(O)cc1Cl`, for which the Potency result was “inactive”.

Turning to `O=P(O)(O)c1ccccc1`, the Potency result was “inactive”.

Take `COc1cccc(C=O)c1`: the Potency entry was “inactive”.

On to `COc1ccccc1OC`, for which the Potency result is “inactive”.

Regarding `N[C@@H]1C[C@H]1c1ccccc1`, the Potency result is “inactive”.

For `CN(C)C(=O)Oc1cc(OC(=O)N(C)C)cc(C(O)CNC(C)(C)C)c1` (stereo not given), the Potency entry was “inactive”.

Take `ClCCCCCCCl`: the Potency result is “inactive”.

In the case of `CCN(CCO)CCO`, the Potency entry was “inactive”.

As for `Nc1c(Cl)c(F)nc(OCC(=O)O)c1Cl`, the Potency entry was “inactive”.

`CCCCCCCC(=O)Cl`: the Potency result was “inactive”.

On to `ClC1=C(Cl)C2(Cl)C(CBr)CC1(Cl)C2(Cl)Cl` (stereo not given), for which the Potency result is “inactive”.

Regarding `CCCCCCC1CCOC1=O` (stereo not given), the Potency entry is “inactive”.

As for `CCCCS(=O)(=O)Cl`, the Potency entry was “inactive”.

For `CC(=O)CN(CC(C)=O)N=O`, the Potency result was “inactive”.

Take `CCOP(=O)(CN(CCO)CCO)OCC`: the Potency result was “inactive”.

For the compound `O=C(Cl)OCc1ccccc1`, the Potency result is “inactive”.

Consider `CNC(=O)NC(O)C(Cl)(Cl)Cl` (stereo not given), for which the Potency result was “inactive”.

Take `CCC1(c2ccccc2)CCC(=O)NC1=O` (stereo not given): the Potency result was “inactive”.

With `CCC(C)C(C)(COC(N)=O)COC(N)=O` (stereo not given), the Potency entry is “inactive”.

As for `ClCCN1CCCC1`, the Potency entry is “inactive”.

As for `CC(Cl)(Cl)Cl`, the Potency entry is “inactive”.

With `CC(C)N(Cc1ccccc1)C(=O)C(C)(C)C`, the Potency result was “inactive”.

Take `CC#Cc1cc(C)nc(Nc2ccccc2)n1`: the Potency entry is “inactive”.

In the case of `CCc1ccc(C2CCNCC2)cc1`, the Potency result is “inactive”.

Regarding `CS(=O)(=O)c1ccc(C(=O)C2C(=O)CCCC2=O)c(Cl)c1COCC(F)(F)F`, the Potency entry was “inactive”.

In the case of `C(COCC1CO1)OCC1CO1` (stereo not given), the Potency entry is “inactive”.

For the compound `NCC1(CC(=O)O)CCCCC1`, the Potency entry is “inactive”.

In the case of `CC(O)CCl` (stereo not given), the Potency entry is “inactive”.

Regarding `CCOP(=S)(OCC)SCCl`, the Potency entry was “inactive”.

As to `CC(Cc1ccccc1)NCCCCl` (stereo not given), the Potency result is “inactive”.
